Compounds with a hit are over-represented: about 4.3% of the library has one in this group of screens.
FAS-TE inh: blocks the thioesterase domain of human fatty acid synthase; P49327; recombinant FAS-TE, OMFH fluorogenic substrate, fluorescence endpoint; inhibition, % at 15 µM; hit rate 0.67% among 360,000;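 active = compounds whose normalised, plate-corrected inhibition of enzyme fluorescence in the single-dose primary screen is 50% or more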;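 note: 0% = DMSO with enzyme and 100% = substrate without enzyme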
rCAG RNA binder: molecules binding r(CAG) RNA repeats | r(CAG) RNA repeat, TO-PRO-1 dye displacement fluorescence | inhibition, % at 3 µM | hit rate 1.3% among 370,000 | AID 651821;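 active = inhibition above the plate cutoff, the mean of all test compounds on that plate plus 3 SD, cut at about 35% in these data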;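 note: 0% = DMSO alone and 100% = 100 µM mitoxantrone as full dye displacement; higher means more dye released from RNA so lower well fluorescence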
GRIN3A LBD mod: modulates the human NR3A ligand-binding domain. hit rate 2.5% among 340,000. Tm shift relative to glycine control, % at 25 µM. NR3A LBD differential scanning fluorimetry, Tm shift; 0% = protein alone, 100% = glycine-bound protein;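 active = melting temperature shift of at least 10% of the positive control shift, at one fixed dose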
NadD inh: inhibitors of Staphylococcus aureus NadD; purified NadD enzyme, colorimetric absorbance read-out; inhibition, % at 20 µM; hit rate 0.78% among 360,000; AID 602399; in the data active = inhibition above about 26%
rCAG binder conf: r(CAG) RNA repeat binding, confirmation; shares compounds with rCAG RNA binder; TO-PRO-1 dye displacement fluorescence; inhibition, % at 3 µM; hit rate 70% among 4,300;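 active = inhibition above a per-plate cutoff, the mean inhibition of sample wells plus 3 SD, cut at about 35% in these data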;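 note: loss of TO-PRO-1 fluorescence as compound displaces dye from 1x1 AA loop RNA; 0% = DMSO only wells and 100% = 100 µM mitoxantrone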
DNA CAG counter: DNA CAG dye complex inhibition counter-screen | shares compounds with rCAG RNA binder | d(CAG) DNA oligo TO-PRO-1 dye displacement, fluorescence | inhibition, % at 3 µM | hit rate 94% among 4,300;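 active = inhibition above its plate's cutoff, the mean test-well inhibition plus 3 SD, cut at about 4.8% in these data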;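 note: 0% = DNA dye mix with DMSO and 100% = 100 µM mitoxantrone; hits displace the dye from DNA and so lower well fluorescence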
DNA CAG DR: disrupts DNA CAG TO-PRO-1 complex in dose response | shares compounds with rCAG RNA binder | DNA CAG/GTC duplex TO-PRO-1 dye displacement fluorescence | IC50, µM | hit rate 20% among 250; in the data active = IC50 below about 10 µM
* hit, by the source's call; i = inactive; / = no result shown.

SMILES	FAS-TE inh	rCAG RNA binder	GRIN3A LBD mod	NadD inh	rCAG binder conf	DNA CAG counter	others
COC(=O)[C@]12C[C@H](CC(=O)N3CCSCC3)C(=O)N(Cc3ccccc3)C1=C[C@H](C(C)(C)C)O[C@@H]2C	/	-0.7	/	/	/	/
CS(=O)(=O)c1ccc2nc(NC(=O)c3ccc(NS(=O)(=O)c4cccc([N+](=O)[O-])c4)cc3)sc2c1	4.5	72.5*	15.9*	13.5	70.1*	31.3*	DNA CAG DR=9.38*
Cc1ccccc1CN1[C@@H](C)[C@H](c2ccccc2)Oc2cccc(NCC(C)C)c2S1(=O)=O	/	5.0	/	/	/	/
CC(C)C1Nc2c(O)cc(Cl)c([N+](=O)[O-])c2C2C=CCC21 (configuration not stated)	-1.3	37.0*	1.1	1.1	17.1	4.3
O=C(/C=C/c1ccccc1)c1cc(Br)ccc(=O)c1O	7.6	50.8*	-0.5	14.6	41.0*	17.0*
Cc1ccc(C)c(OC(C)C(=O)Nc2ccc(S(=O)(=O)Nc3nccs3)cc2)c1 (configuration not stated)	-3.4	54.9*	-6.9	9.5	48.1*	18.4*
COc1ccc2cc(-c3cccc4[nH]cc(C)c34)ccc2c1	/	9.3	/	/	/	/
CSc1ccc(/C=N/n2c(COc3ccccc3)n[nH]c2=S)cc1	11.7	28.3	-6.3	6.7	/	/
CC(Oc1ccccc1Cl)C(=O)Nc1ccc(S(=O)(=O)Nc2nccs2)cc1 (configuration not stated)	-4.0	54.5*	-2.3	0.6	53.8*	13.4*
COc1ccc(C2CC(c3ccncc3)=NN2c2ccc(S(N)(=O)=O)cc2)cc1 (configuration not stated)	1.6	8.6	-2.6	11.1	/	/
COC(=O)c1sc(N2C(=O)C(O)=C(C(=O)c3ccc(C)o3)C2c2ccco2)nc1C (configuration not stated)	-10.9	16.1	-0.9	0.4	/	/
Cc1noc(NS(=O)(=O)c2ccc(NC(=O)CCC3CCCCC3)cc2)c1C	-5.8	45.3*	-7.2	1.6	46.4*	8.6*	DNA CAG DR=>29.9
Cc1ccc(CSc2nnc(-c3cc(-c4ccc(F)cc4)n[nH]3)n2N)cc1	/	5.4	/	/	/	/
O=C(NCC1CCCO1)c1onc(CSc2cccc3ccccc23)c1C(=O)O (configuration not stated)	-10.9	42.4*	-21.3	-6.2	40.0*	6.2*
O=C1NN(c2ccccc2)C(=O)/C1=C\c1coc2ccc(O)cc2c1=O	-1.9	36.5*	2.1	3.0	7.8	3.7
CCn1nc(NS(=O)(=O)c2ccc([N+](=O)[O-])cc2)c2cc3ccc(C)cc3nc21	30.8	52.6*	-6.0	4.1	36.7*	9.6*
COc1ccc(S(=O)(=O)N2CCCCC2)cc1NS(=O)(=O)c1ccccc1F	-1.1	11.1	-2.0	1.9	/	/
O=C(CSc1nc(O)cc(=O)n1-c1ccccc1)Nc1nc2ccccc2s1	2.4	44.0*	-1.7	1.8	51.6*	18.6*
C[C@@H]1COc2cc(Br)ccc2S(=O)(=O)N1Cc1cn(Cc2ccc(F)cc2)nn1	/	1.5	/	/	/	/
O=C(O)CCSc1nnc(COc2cccc3ccccc23)n1-c1cccc(Cl)c1	7.4	44.2*	-4.5	7.0	44.9*	11.8*
COC(=O)C1CN(C2CCCC2)CCS(=O)(=O)N1Cc1ccc(C)cc1 (configuration not stated)	/	2.4	/	/	/	/
O=C(Cc1ccccc1)Nc1nnc(-c2cccc([N+](=O)[O-])c2)s1	-2.2	1.2	-7.5	1.3	/	/
CC(C)n1nnnc1C1(C)Cn2nccc2C(=O)N1Cc1cccc(C(F)(F)F)c1 (configuration not stated)	/	1.7	/	/	/	/
COC(=O)[C@]12C[C@H](CC(=O)N3CCCC3)C(=O)N(CCC3=CCCCC3)C1=C[C@H](C1CCCC1)O[C@@H]2C	/	6.6	/	/	/	/
O=S(=O)(Nc1ccc(-c2nc3cccnc3s2)cc1)c1cc(F)ccc1F	1.2	44.8*	-0.5	-7.1	35.3*	9.2*
SMILES	FAS-TE inh	rCAG RNA binder	GRIN3A LBD mod	NadD inh	rCAG binder conf	DNA CAG counter	others
COC(=O)C12C=C3CC(c4ccc(OC)cc4)=C3C(=O)N1Cc1[nH]c3ccccc3c1C2 (configuration not stated)	/	8.9	/	/	/	/
CCCCNC(=O)c1onc(CSc2cccc3ccccc23)c1C(=O)O	-2.8	61.5*	-12.7	2.9	53.2*	14.4*	DNA CAG DR=i
CCCC[C@@H]1C=C(C(=O)O)[C@H](c2ccc(Cl)c(Cl)c2)N1S(=O)(=O)c1ccc(C)cc1	15.1	79.9*	-8.5	3.6	69.3*	33.9*
Cc1cc(N2CCN(Cc3ccc4c(c3)OCO4)CC2)n2nc(C)nc2n1	/	-0.1	/	/	/	/
COc1ccccc1OCCOc1ccc(/C=C2\C(=N)N3N=C(S(C)(=O)=O)SC3=NC2=O)cc1	4.0	32.3	4.5	24.8	/	/
CCc1cc2c(nc1CC)CCCN2Cc1ccc(Br)cc1	/	2.4	/	/	/	/
Cc1ccc(NC(=O)c2ccc(NCCN)c([N+](=O)[O-])c2)cc1Cl	-28.7	38.1*	-2.3	5.5	22.3	-1.7
CCCCCN1CCCCC(NC(=O)c2c(F)cccc2F)C1=O (configuration not stated)	/	-1.9	/	/	/	/
COc1cccc(S(=O)(=O)NCc2ccc(C(=O)Nc3ccc(Cl)cc3)cc2)c1	-2.2	8.1	5.0	-10.5	/	/
COC(=O)[C@H](CC(C)C)NC(=O)NCCCc1ccccc1	-2.3	47.8*	0.2	-2.4	1.0	-1.9
Cc1ccc(NC(=S)N(CCCN2CCOCC2)Cc2cccs2)c(C)c1	-5.7	-7.1	-0.1	-5.7	/	/
Cc1ccc(-c2csc(NC(=S)NC(=O)/C=C/c3ccco3)n2)cc1	22.5	38.3*	17.4*	14.7	22.2	10.6*
CC(C)c1ccc(C2c3[nH]c4ccccc4c3C[C@H]3C(=O)N(c4ccccc4C(=O)N4CCC[C@H]4C(=O)O)C(=O)N23)cc1 (some centres not stated)	13.4	46.2*	-1.8	25.7	70.2*	27.4*	DNA CAG DR=i
Cc1c(CCC(=O)O)c(=O)oc2cc3occ(-c4ccc(F)cc4)c3cc12	-0.4	47.5*	-2.5	0.8	44.2*	12.3*
COC(=O)N[C@H](C(=O)N[C@@H](Cc1ccccc1)[C@@H](O)CN(Cc1ccc(-c2ccccn2)cc1)NC(=O)[C@@H](NC(=O)OC)C(C)(C)C)C(C)(C)C	/	3.4	/	/	/	/
C=CCOc1ccc(C=NNc2ccc(S(=O)(=O)Nc3ccccc3C(=O)O)cc2[N+](=O)[O-])cc1OC	24.3	37.5*	9.5	18.2	94.5*	80.2*
COc1ccc2[nH]c(C)c(-c3csc(N)n3)c2c1	-1.9	37.0*	-4.6	1.9	14.8	10.7*
